PubChem BioAssay (NCATS)
Inconclusive results are not listed. The source made the active and inactive calls. Unless noted, calls come from the whole dose curve; as a rule, active = well fitted curve in the direction sought with a large enough effect; inconclusive = small, poorly fitted or top-dose-only effect, or another doubt; inactive = no such curve, though single readings can be large; an effect the other way counts as inactive or inconclusive.

How the values were obtained:
[1] = molecular target: Cytochrome P450 1A2 (Homo sapiens) (UniProt P05177); experiment: p450-cyp1a2 (AID 410; calls by dose curve;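 note: -100% = full effect of reference inhibitor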)
Cytochrome P450 1A2 (Homo sapiens), sequence (P05177 whole entry, looked up): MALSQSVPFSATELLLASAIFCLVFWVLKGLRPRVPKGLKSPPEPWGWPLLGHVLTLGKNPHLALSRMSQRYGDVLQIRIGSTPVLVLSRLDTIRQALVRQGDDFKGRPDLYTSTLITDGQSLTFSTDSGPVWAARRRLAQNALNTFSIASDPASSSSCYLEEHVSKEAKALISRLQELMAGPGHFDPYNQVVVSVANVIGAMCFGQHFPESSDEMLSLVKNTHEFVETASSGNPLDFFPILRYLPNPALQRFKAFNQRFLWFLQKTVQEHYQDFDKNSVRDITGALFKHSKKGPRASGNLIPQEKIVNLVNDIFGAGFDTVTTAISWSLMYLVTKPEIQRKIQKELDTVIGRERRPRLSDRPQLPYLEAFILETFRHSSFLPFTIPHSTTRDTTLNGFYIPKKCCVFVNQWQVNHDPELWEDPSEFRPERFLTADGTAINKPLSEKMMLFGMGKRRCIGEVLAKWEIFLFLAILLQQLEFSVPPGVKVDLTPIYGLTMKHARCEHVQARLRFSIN
Method in brief: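 Luminescent demethylation readout: Luciferin-ME (100uM, equal to Km) turned over by 20nM CYP1A2 for 60 min at room temperature after NADPH regeneration addition, following 10 min compound preincubation. Normalization used 57 uM furafylline as full inhibition.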

[2] = NFAT Signaling Pathway (AID 444; active = well fitted curve in either direction with a large enough effect, not every such curve was filed as active;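 note: carbachol stimulus at about its EC50 of 1 µM final; % is set by controls: 0 for no effect and ±100 for the full control effect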); conditions: Jurkat NFAT-bla M1, carbachol, beta-lactamase ratio, 5 h; at 7.69 µM (top of the series) unless noted
Method in brief: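 Jurkat cells carrying an NFAT-driven β-lactamase reporter and co-transfected muscarinic M1 receptor were treated with compound plus carbachol (1 uM final, an EC50 level) for 5 h at 37 °C. CCF4 loading followed for 1 h at RT; 460/530 nm ratio gave %activity.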

[3] = molecular target: Glucocorticoid receptor (Homo sapiens) (UniProt P04150); experiment: GR-EFC Redistribution (AID 451; calls by dose curve; note: potency is the fitted concentration of half-maximal effect); conditions: CHO-K1 GR-EFC translocation, beta-gal luminescence, 2 h
Glucocorticoid receptor (Homo sapiens), sequence (P04150 whole entry, looked up, the tested form may be a part): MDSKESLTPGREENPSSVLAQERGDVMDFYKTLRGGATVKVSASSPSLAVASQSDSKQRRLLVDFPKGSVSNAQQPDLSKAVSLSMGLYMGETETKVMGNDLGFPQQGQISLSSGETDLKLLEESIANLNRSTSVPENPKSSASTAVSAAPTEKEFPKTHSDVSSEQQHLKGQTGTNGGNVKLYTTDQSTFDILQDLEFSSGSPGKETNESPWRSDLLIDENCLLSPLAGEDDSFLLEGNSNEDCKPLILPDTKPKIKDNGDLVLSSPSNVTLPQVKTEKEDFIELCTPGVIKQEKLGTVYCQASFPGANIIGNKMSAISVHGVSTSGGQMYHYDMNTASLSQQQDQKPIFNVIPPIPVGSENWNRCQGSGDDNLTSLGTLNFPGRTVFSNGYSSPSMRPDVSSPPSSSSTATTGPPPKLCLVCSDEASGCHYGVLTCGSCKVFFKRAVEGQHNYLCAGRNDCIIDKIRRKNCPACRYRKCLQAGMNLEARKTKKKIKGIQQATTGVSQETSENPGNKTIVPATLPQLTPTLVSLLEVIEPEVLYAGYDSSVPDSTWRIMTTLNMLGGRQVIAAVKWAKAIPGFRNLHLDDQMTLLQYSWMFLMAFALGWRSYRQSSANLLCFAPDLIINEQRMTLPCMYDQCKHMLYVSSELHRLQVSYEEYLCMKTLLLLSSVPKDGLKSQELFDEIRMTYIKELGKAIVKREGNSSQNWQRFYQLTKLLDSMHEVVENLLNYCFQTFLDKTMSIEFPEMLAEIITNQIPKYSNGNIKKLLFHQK
Method in brief: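 CHO-K1 cells stably expressing nuclear-localized β-gal enzyme acceptor and GR fused C-terminally to the enzyme donor fragment; ligand-driven nuclear translocation restores β-gal by complementation. Compounds titrated up to 46 uM final, 2 h at 37 °C; luminescence read.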

[4] = molecular target: Mitogen-activated protein kinase 10 (Mus musculus) (UniProt Q61831); experiment: JNK3 AlphaScreen Assay (AID 530; active = well fitted curve in either direction with a large enough effect, not every such curve was filed as active;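 note: kinase came from lysate of stimulated human HepG2 cells; signal reports phosphorylation of biotinylated GST-cJun 1-79 at Ser73 with 10 µM ATP; % is set by controls: 0 for no effect and ±100 for the full control effect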)
Method in brief: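 Phosphorylation of biotinylated GST-cJun(1-79) at Ser73 is measured by AlphaScreen proximity luminescence. Enzyme is JNK3 in HepG2 lysates activated with interleukin-1beta and tumor necrosis factor alpha; ATP is 10 uM final.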

[5] = molecular target: 3',5'-cyclic-AMP phosphodiesterase 4B (Homo sapiens) (UniProt Q07343); experiment: qHTS Assay for Inhibitors of PDE-IV (AID 607; active = well fitted activation curve with a large enough effect in the main read-out, with a control signal flat, not every such curve was filed as active; note: % of control where 0% means no effect)
Method in brief: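 Live HEK293 cells with a modified cyclic nucleotide-gated (CNG) channel report intracellular cAMP via membrane-potential dye fluorescence (ex 535/em 590 nm). Endogenous PDE-IV was targeted. Compounds were tested at up to 22.9 uM final; RO 20-1724 100 uM served as control.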

[6] = molecular target: Guanine nucleotide-binding protein G(i) subunit alpha-1 (Homo sapiens) (UniProt P63096); experiment: qHTS Assay for Inhibitors of RGS12 GoLoco Motif Activity (Green Fluorophore) (AID 879);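 note: 0% = labeled peptide with Gαi1 and full inhibition = labeled peptide alone without protein; negative values mean loss of peptide binding seen as reduced polarization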
Guanine nucleotide-binding protein G(i) subunit alpha-1 (Homo sapiens), sequence (P63096 whole entry, looked up): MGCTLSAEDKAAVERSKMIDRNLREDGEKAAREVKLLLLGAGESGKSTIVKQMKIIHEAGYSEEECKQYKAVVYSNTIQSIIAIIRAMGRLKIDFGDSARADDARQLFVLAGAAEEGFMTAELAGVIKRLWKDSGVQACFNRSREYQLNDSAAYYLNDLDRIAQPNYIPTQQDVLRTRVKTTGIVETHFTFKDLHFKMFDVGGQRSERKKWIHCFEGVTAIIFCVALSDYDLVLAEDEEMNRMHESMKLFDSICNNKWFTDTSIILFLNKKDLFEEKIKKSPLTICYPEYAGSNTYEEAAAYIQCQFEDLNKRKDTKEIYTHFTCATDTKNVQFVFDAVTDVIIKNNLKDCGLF
Method in brief: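 A drop in FITC polarization marked displacement of the FITC-tagged RGS12 GoLoco peptide (10 nM) from Gαi1 (50 nM). Compounds were incubated 10 min at room temperature in Tris pH 7.5 buffer containing 150 mM NaCl, 0.1 mM GDP and 0.05% NP40; unlabeled peptide titration served as control.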

[7] = molecular target: Cytochrome P450 3A4 (Homo sapiens) (UniProt P08684); experiment: qHTS Assay for Activators of Cytochrome P450 3A4 (AID 885); note: nearly all actives have a fitted effect of over 65% in size
Method in brief: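 Using 20nM recombinant human CYP3A4 in potassium phosphate (200mM), substrate Luciferin-PPXE at 25uM, luminescent luciferin detection followed a 60-min RT NADPH reaction; data scaled to 57 uM ketoconazole.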

[8] = molecular target: Cytochrome P450 2D6 (Homo sapiens) (UniProt P10635); experiment: qHTS Assay for Inhibitors and Substrates of Cytochrome P450 2D6 (AID 891); note: potency is the fitted concentration of half-maximal effect; nearly all actives have a fitted effect of over 60% in size
Method in brief: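 Luminescent read-out of luciferin formed by 5 nM human CYP2D6 demethylating 30 uM Luciferin-ME EGE (Km level) over 60 min at room temperature after NADPH regeneration addition. Data normalized to full inhibition by 1.43 uM quinidine.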

[9] = qHTS Assay for Identification of Small Molecule Antagonists for Thrombopoietin (TPO) Signaling Pathway (AID 918); conditions: TPO-dependent cell signaling reporter, antagonist mode; note: potency is the fitted concentration of half-maximal effect; nearly all actives have a fitted effect of over 60% in size
Method in brief: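 Inhibition read as reduced luciferase luminescence after 24 h at 37 C in IL-3-deprived Ba/F3 cells carrying human TPO receptor and GPIIb-promoter reporter, stimulated with 26 pM TPO (final, its EC50) alongside compound.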

[10] = molecular target: Muscarinic acetylcholine receptor M1 (Rattus norvegicus) (UniProt P08482); experiment: qHTS Assay for Antagonists of Acetylcholine Muscarinic M1 Receptor: Measurement of IP-One Response (AID 944); note: potency is the fitted concentration of half-maximal effect; nearly all actives have a fitted effect of over 75% in size
Muscarinic acetylcholine receptor M1 (Rattus norvegicus), sequence (P08482 whole entry, looked up): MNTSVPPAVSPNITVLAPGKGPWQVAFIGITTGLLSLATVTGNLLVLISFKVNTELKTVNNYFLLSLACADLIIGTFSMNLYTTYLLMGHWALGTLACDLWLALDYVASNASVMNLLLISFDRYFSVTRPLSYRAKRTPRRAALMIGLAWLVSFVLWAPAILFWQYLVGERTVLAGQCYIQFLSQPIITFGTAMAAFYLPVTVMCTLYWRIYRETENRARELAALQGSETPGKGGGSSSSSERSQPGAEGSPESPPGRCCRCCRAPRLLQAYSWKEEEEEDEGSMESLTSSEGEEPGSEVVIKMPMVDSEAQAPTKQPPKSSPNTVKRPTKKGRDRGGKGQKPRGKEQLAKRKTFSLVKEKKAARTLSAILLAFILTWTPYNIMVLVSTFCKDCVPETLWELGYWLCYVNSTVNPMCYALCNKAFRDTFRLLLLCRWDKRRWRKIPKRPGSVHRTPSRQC
Method in brief: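 IP1 accumulation measured via TR-FRET between d2-IP1 and Eu-cryptate anti-IP1 antibody after carbachol (200 nM, EC80) stimulation for 30 min; rat M1-transfected CHO cells received compound 10 min before agonist.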

[11] = molecular target: Pyruvate kinase (Leishmania mexicana) (UniProt Q27686); experiment: qHTS Validation Assay for Inhibitors of Leishmania Mexicana Pyruvate Kinase (AID 945);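 note: 0% = DMSO only neutral control wells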
Pyruvate kinase (Leishmania mexicana), sequence (Q27686 2-499 E452W): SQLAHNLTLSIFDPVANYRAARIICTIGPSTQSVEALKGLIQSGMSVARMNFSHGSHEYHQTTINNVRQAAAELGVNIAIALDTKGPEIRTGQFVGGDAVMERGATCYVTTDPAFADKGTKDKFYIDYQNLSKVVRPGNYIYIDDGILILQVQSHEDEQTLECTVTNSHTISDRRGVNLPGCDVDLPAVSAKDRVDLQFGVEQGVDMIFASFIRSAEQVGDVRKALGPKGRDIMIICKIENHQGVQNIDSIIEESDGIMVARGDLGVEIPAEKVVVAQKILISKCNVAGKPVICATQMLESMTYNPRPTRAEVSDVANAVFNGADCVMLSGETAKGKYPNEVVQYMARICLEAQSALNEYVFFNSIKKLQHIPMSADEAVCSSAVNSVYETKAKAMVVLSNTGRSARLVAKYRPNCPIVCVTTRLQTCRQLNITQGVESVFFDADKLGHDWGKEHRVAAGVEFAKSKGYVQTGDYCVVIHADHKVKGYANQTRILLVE
Method in brief: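 LmPYK E451W 0.2 nM; 0.5 mM PEP, 0.1 mM ADP, 7 mM MgCl2, 50 mM KCl, imidazole pH 7.2, 0.01% Tween 20, 0.05% BSA; 1 h RT; PKLight luminescence; DMSO-normalized.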

[12] = molecular target: Pyruvate kinase PKM (Homo sapiens) (UniProt P14618); experiment: qHTS Assay for Activators of Human Muscle Pyruvate Kinase (AID 954; active = well fitted curve in the direction sought with a large enough effect, not every such curve was filed as active;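 note: 0% = uninhibited enzyme and -100% = no enzyme or full thiadiazolimine inhibition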)
Method in brief: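 Screening used highly purified human pyruvate kinase M2 under submaximal activity, with PEP at its Km and ADP below Km. After an hour at room temperature, ATP was read by luciferase luminescence.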

[13] = molecular target: Alpha-galactosidase A (Homo sapiens) (UniProt P06280); experiment: Counterscreen for Glucocerebrosidase Inhibitors: qHTS Assay for Human alpha-Galactosidase at pH 4.5 (AID 992); note: 0% is about no effect
Alpha-galactosidase A (Homo sapiens), sequence (P06280 whole entry, looked up): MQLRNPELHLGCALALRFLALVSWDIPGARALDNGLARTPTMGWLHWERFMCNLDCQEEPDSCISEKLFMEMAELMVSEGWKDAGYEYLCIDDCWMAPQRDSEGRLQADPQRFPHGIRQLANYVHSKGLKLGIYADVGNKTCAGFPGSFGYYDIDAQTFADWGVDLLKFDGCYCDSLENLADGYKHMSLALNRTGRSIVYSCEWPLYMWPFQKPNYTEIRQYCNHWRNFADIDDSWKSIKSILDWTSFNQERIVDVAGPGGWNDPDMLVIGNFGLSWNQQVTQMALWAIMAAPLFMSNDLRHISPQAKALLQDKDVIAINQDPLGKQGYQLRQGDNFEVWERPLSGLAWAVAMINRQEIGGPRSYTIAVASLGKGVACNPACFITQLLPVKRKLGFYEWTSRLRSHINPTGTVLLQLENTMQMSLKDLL
Method in brief: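 Each compound is preincubated briefly with 2 nM enzyme before substrate addition (80 uM); plates then sit 20 min at ambient temperature, are quenched with 1M NaOH/1M glycine, and read fluorometrically.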

[14] = molecular target: alpha-glucosidase (Oryza sativa, rice) (UniProt Q653V4); experiment: Counterscreen for Glucocerebrosidase Inhibitors: qHTS Assay for Rice alpha-Glucosidase at pH 5.0 (AID 997);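 note: 0% = full activity with enzyme and -100% = basal without enzyme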
Method in brief: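 Endpoint fluorogenic assay at pH 5.0: compounds (0.7 nM to 77 uM) titrated against 4 nM rice enzyme and 400 uM 4-MU-alpha-glucoside for 20 min at room temperature; NaOH/glycine stop, read ex 365/em 440 nm, Hill-fitted AC50.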

[15] = molecular target: DNA repair nuclease/redox regulator APEX1 (Homo sapiens) (UniProt P27695); experiment: qHTS Validation Assay for Inhibitors of the Human Apurinic/apyrimidinic Endonuclease 1 (APE1) (AID 1705; note: potency is the fitted concentration of half-maximal effect)
Method in brief: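 qHTS, 1536-well. APE1 + cpd 15 min RT → 50 nM TAMRA/BHQ-2 THF-abasic dsDNA substrate → kinetic fluorescence, 3 reads/60 s; delta(read3−read1) = reaction progress. No-enzyme buffer = negative control.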

[16] = Counterscreen for APE1 Inhibitors: Fluorescent Dye Displacement Validation Assay (AID 1707);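 note: plate controls were ThO with dsDNA and no compound for no effect and ThO without dsDNA for full effect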
Method in brief: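 Loss of Thiazole Orange fluorescence marks promiscuous DNA binders. The dye (250 nM) is mixed with 50 nM abasic-site dsDNA in pH7.5 Tris buffer containing MgCl2, then compounds are added and emission is read once.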

[17] = qHTS for differential inhibitors of proliferation of Plasmodium falciparum line 7G8 (AID 1815);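 note: potency is the fitted concentration of half-maximal effect; parasite growth measured after three days of incubation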
[18] = qHTS for differential inhibitors of proliferation of Plasmodium falciparum line GB4 (AID 1816); conditions: Potency: Plasmodium falciparum GB4 proliferation inhibition;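 note: potency is the fitted concentration of half-maximal effect; parasite growth measured after 72 h incubation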
[19] = qHTS for differential inhibitors of proliferation of Plasmodium falciparum line 3D7 (AID 1876); note: potency is the fitted concentration of half-maximal effect
[20] = qHTS for differential inhibitors of proliferation of Plasmodium falciparum line D10 (AID 1877);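 note: potency is the fitted concentration of half-maximal effect; parasites grown with compound for 72 h before DNA staining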
[21] = qHTS for differential inhibitors of proliferation of Plasmodium falciparum line Dd2 (AID 1882); conditions: Potency: Plasmodium falciparum Dd2 proliferation inhibition; note: potency is the fitted concentration of half-maximal effect; nearly all actives have a fitted effect of over 65% in size
Method in brief: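 SYBR Green DNA fluorescence (ex 485, em 535 nm) after overnight lysis quantifies parasite growth; compound exposure lasted 72 h at 37 C on infected red cells at 2.5% hematocrit, 0.3% parasitemia (final). Artemisinin 0.29 uM and vehicle wells define normalization.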

[22] = qHTS for differential inhibitors of proliferation of Plasmodium falciparum line W2 (AID 1883); conditions: Potency: Plasmodium falciparum W2 proliferation inhibition;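 note: potency is the fitted concentration of half-maximal effect; parasites grown with compound for 72 h before lysis and staining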
[23] = qHTS for differential inhibitors of proliferation of Plasmodium falciparum line HB3 (AID 1886); conditions: Potency: Plasmodium falciparum HB3 proliferation inhibition;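 note: potency is the fitted concentration of half-maximal effect; parasites grown with compound for 72 h before SYBR Green readout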
[24] = Quantitative high throughput screen for delayed death inhibitors of the malarial parasite plastid, 48 hour incubation (AID 488752); note: potency is the fitted concentration of half-maximal effect; nearly all actives have a fitted effect of over 65% in size
Method in brief: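 One-generation (48 h) growth assay: a decrease in luciferase signal from an integrated reporter in P. falciparum-infected red cells (0.1% parasitemia, 2% hematocrit) after compound exposure at 37 C indicates parasite inhibition.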

[25] = molecular target: M-phase phosphoprotein 8 (Homo sapiens) (UniProt Q99549); experiment: qHTS Validation Assay for Inhibitors for MPP8 Chromodomain Interactions with Methylated Histone Tails (AID 488949); note: potency is the fitted concentration of half-maximal effect; nearly all actives have a fitted effect of over 55% in size
Method in brief: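 50 nM MPP8 + 50 nM b-H3K9me3 peptide, PBS pH 7.4/0.01% Tween-20, 30 min RT; + cpd 30 min RT; + AlphaScreen donor/Ni-chelate acceptor beads 10 ug/mL final, 30 min dark; luminescence read.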

[26] = molecular target: Transient receptor potential cation channel subfamily V member 1 (Homo sapiens) (UniProt Q8NER1); experiment: HTS Assay for Compounds that Act as Enhancers of the Vanilloid Receptor 1 (AID 488979); note: 0% is about no effect
Method in brief: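 TRPV1-expressing cells loaded with Fluo-8 calcium dye; compounds added and calcium influx read kinetically for 3 min (agonist phase), then capsaicin at EC20 added and read 2 min more for enhancement. Fluorescence ex 480/em 520 nm.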

[27] = molecular target: Thyrotropin receptor (Homo sapiens) (UniProt P16473); experiment: qHTS Assay for Antagonists of the Thyroid Stimulating Hormone Receptor (AID 488980); note: 0% is about no effect
Method in brief: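 Readout is cAMP by HTRF competition between cellular cAMP and cAMP-d2 for a cryptate-labelled antibody. Antagonism was assessed in TSHR-transfected HEK293 cells stimulated with 4 nM TSH (EC80, final) in the presence of RO 20-1724.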

[28] = molecular target: Thyrotropin-releasing hormone receptor (Homo sapiens) (UniProt P34981); experiment: qHTS for Small Molecule Agonists and Allosteric Enhancers of Human TRH Receptor: Validation Screen for Agonists (AID 493127;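 active = calcium activation more than 3 SD above the typical response in the agonist read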;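 note: intracellular calcium rise by fluo-8 fluorescence before TRH EC20 addition; 0% is about no effect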); conditions: TRH receptor agonist cell assay; at 2 µM; stronger effect = higher value
Thyrotropin-releasing hormone receptor (Homo sapiens), sequence (P34981 whole entry, looked up): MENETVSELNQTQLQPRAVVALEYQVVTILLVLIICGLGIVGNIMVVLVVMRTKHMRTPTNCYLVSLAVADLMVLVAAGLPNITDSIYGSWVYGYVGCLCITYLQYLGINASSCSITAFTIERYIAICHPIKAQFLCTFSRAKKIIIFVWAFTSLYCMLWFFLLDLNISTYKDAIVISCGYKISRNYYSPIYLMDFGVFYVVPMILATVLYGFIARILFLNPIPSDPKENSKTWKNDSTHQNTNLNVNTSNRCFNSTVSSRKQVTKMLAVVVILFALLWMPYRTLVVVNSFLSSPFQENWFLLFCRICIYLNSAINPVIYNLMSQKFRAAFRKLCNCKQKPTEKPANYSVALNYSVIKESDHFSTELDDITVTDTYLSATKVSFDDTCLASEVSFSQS
Method in brief: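 Compound-evoked intracellular calcium release in fluo-8-loaded TRHR cells, read kinetically on FDSS (Ex 480/Em 530, 1 s/cycle) after 23 nL pintool transfer. Agonist phase preceded 10 nM TRH EC20 addition.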

[29] = molecular target: Galactokinase (Homo sapiens) (UniProt P51570); experiment: qHTS Validation Assay for Inhibitors of Human Galactokinase (GALK) (AID 493189); note: 0% is about no effect
Galactokinase (Homo sapiens), sequence (P51570 whole entry, looked up): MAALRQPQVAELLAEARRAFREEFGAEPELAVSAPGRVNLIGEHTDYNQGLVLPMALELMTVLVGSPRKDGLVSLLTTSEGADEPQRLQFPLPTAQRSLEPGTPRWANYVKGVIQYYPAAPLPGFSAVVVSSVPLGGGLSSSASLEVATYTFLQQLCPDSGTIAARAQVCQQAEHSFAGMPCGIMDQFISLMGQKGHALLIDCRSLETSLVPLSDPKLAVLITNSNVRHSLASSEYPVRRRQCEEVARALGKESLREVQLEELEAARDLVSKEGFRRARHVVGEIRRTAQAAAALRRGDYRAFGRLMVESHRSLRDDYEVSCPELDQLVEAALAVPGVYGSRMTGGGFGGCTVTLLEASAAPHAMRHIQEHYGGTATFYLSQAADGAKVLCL
Method in brief: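 5 nM GALK / 100 uM galactose / 35 uM ATP, 20 mM HEPES pH8.0, 5 mM MgCl2, 60 mM NaCl, 1 mM DTT, 0.01% BSA (final). RT 1 h; Kinase-Glo Plus luminescence.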

[30] = molecular target: Voltage-gated inwardly rectifying potassium channel KCNH2 (Homo sapiens) (UniProt Q12809); experiment: qHTS Assay for Small Molecule Inhibitors of the Human hERG Channel Activity (AID 588834);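 note: potency is the fitted concentration of half-maximal effect; lower thallium flux fluorescence means stronger hERG block; nearly all actives have a fitted effect of over 50% in size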
Method in brief: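 Step 1: BacMam hERG transduction of U2OS, 4 hrs RT. Step 2: overnight 37 °C, plate 2000 cells/well, 4 hr. Step 3: FluxOR load, compound 10 min, stimulate, read fluorescence.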

[31] = molecular target: Catechol O-methyltransferase (Homo sapiens) (UniProt P21964); experiment: Confirmatory Screen for Target Class Profiling of Small Molecule Inhibitors of Methyltransferases (AID 1745852; calls by dose curve; for activity change, negative = inhibition: % is set by controls: 0 for no effect and ±100 for the full control effect); conditions: MTase-Glo luminescence, SAH detection, recombinant enzyme; measured here: COMT max response; stronger effect = lower value
Catechol O-methyltransferase (Homo sapiens), sequence (P21964 whole entry, looked up): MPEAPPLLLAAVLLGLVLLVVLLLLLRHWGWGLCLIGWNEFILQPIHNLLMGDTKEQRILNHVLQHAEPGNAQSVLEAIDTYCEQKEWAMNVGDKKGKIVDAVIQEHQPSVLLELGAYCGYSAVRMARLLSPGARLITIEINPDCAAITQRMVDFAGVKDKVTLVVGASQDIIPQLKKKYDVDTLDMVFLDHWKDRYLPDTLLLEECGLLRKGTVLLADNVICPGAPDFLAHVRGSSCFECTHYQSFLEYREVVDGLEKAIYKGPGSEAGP

[32] = molecular target: Guanidinoacetate N-methyltransferase (Homo sapiens) (UniProt Q14353); experiment: as above; conditions: activity change, negative = inhibition: at 57.3 µM (top of the series) unless noted
[33] = molecular target: Nicotinamide N-methyltransferase (Homo sapiens) (UniProt P40261); experiment: as above; conditions: MTase-Glo luminescence, SAH detection, recombinant enzyme; measured here: NNMT max response; stronger effect = lower value
Nicotinamide N-methyltransferase (Homo sapiens), sequence (P40261 whole entry, looked up): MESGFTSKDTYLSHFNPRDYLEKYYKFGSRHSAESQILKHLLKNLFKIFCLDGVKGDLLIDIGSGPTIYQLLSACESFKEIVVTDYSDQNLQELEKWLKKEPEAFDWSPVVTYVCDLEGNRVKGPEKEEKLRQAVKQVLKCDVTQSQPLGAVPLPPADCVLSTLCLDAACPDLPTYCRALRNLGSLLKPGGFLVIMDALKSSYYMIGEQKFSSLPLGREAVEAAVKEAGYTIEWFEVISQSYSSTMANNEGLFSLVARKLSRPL

[34] = molecular target: Phenylethanolamine N-methyltransferase (Homo sapiens) (UniProt P11086); experiment: as above; conditions: MTase-Glo luminescence, SAH detection, recombinant enzyme; measured here: PNMT max response; stronger effect = lower value
Phenylethanolamine N-methyltransferase (Homo sapiens), sequence (P11086 whole entry, looked up): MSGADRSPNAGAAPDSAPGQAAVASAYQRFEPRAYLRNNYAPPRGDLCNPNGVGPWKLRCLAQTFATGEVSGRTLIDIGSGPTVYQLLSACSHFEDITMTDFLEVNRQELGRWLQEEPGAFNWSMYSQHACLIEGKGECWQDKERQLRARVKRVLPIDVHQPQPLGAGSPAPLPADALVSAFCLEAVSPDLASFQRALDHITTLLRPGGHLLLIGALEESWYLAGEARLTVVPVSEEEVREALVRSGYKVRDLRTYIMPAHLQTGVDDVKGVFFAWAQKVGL

Cc1cc(N)c2ccccc2[n+]1CCCCCCCCCCCCCC[n+]1c(C)cc(N)c2ccccc21
Potency [1]: inactive | activity change, negative = inhibition [2]: -82.1% [at 38 µM] (active) | Potency [3]: > 46000 nM (inactive) | Potency [4]: inactive | Potency [5]: inactive | Potency [6]: inactive | outcome [7]: inactive | Potency [8]: 7940 nM (active) | Potency [9]: 2510 nM (active) | Potency [10]: 3980 nM (active) | outcome [11]: inactive | outcome [12]: inactive | outcome [13]: inactive | outcome [14]: inactive | Potency [15]: 28200 nM (active) | outcome [16]: inactive | Potency [17]: 316 nM (active) | Potency [18]: 316 nM (active) | Potency [19]: 126 nM (active) | Potency [20]: 316 nM (active) | Potency [21]: 355 nM (active) | Potency [22]: 141 nM (active) | Potency [23]: 316 nM (active) | Potency [24]: 1470 nM (active) | Potency [25]: 39800 nM (active) | outcome [26]: inactive | outcome [27]: inactive | activation [28]: -0.125% (inactive) | outcome [29]: inactive | Potency [30]: 7080 nM (active)

O=C(c1cc(-c2ccccc2)n[nH]1)N1CCc2c(nc(-c3ccccc3)[nH]c2=O)C1
activity [31]: 4.33% | activity change, negative = inhibition [32]: 7.17% | activity [33]: 3.92% | activity [34]: 5.63%

CCNc1nccc(N2CCC(CC(=O)N3CCN(c4ccccc4F)CC3)CC2)n1
activity [31]: 6.4% | activity change, negative = inhibition [32]: 4.58% | activity [33]: 2.88% | activity [34]: 5.27%

COc1ccc(-c2[nH]nc3ncc(C(=O)N4CCC(c5ccccc5)CC4)nc23)c(C)c1
activity [31]: -39.6% | activity change, negative = inhibition [32]: -20.4% [at 85.7 µM] | activity [33]: -23.9% | activity [34]: -53.6%

Cc1ccc2nc(CN(C)C(=O)C3CCC(=O)N(C4CCCCCC4)C3)[nH]c2c1 (stereo not given)
activity [31]: -3.1% | activity change, negative = inhibition [32]: -4.65% | activity [33]: -9.1% | activity [34]: -9.49%

Cc1cc(-c2cc3c(cn2)N(C)CCN(C)C3)ccn1
activity [31]: 5.42% | activity change, negative = inhibition [32]: 4.1% [at 114 µM] | activity [33]: 2.35% | activity [34]: 3.56%
